Several values for one entry are separate records, joined by “and”; a condition that tells them apart may be missing. Equal entries are not always repeated. The whole screen tested about 340,000 compounds, of which about 55 (0.02%) were called active.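 How the source made its calls: active means phage lysis inhibition, versus mean bacterial control, above a set limit; inconclusive means no clear call, values can overlap the other calls; inactive means the rest.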 These entries were drawn from the full list. Measured potencies and affinities stand elsewhere.

As usually defined, the inhibition is the change of the read-out against control, counted positive when it falls.

This assay is described as follows: protection from phage-mediated lysis, alamar blue read-out – E. coli UTI89, K1F phage, bacterial capsule biogenesis inhibitors (AID 488966).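 Further: capsule biogenesis inhibitors block K1F phage lysis so surviving cells raise fluorescence; higher fluorescence means more inhibition of phage lysis.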 The following applies: 2 h; inhibition: at 100 µM, active compounds read high unless noted; series mostly up to 300 µM; inhibition of phage lysis: at the top concentration. For orientation: The colour change of resazurin is a common sign of viable cells or microbes.
On to `CC(C)/C=C1\CCc2c([nH]c3ccccc23)C1=O`, for which the inhibition was 0% (inactive). Turning to `Cc1ccc(S(=O)(=O)c2c(C)cc(C)nc2Oc2cccc(C)c2C)cc1`, the inhibition is 1.5% (inactive). Regarding `COC(=O)Nc1nc(Sc2ncc(C(F)(F)F)cc2Cl)n[nH]1`, the inhibition was 1.11% (inactive). In the case of `O=C(Cc1ccsc1)Nc1ccc2c(c1)OCO2`, the inhibition was 0.48% [at 50 µM, active compounds read high] (inactive). Same read-out and setting: the value for `Cc1cccc(OCC(=O)Nc2ccc(C(=O)Nc3ccccc3C(=O)O)cc2)c1C` was 1.06% [at 50 µM, active compounds read high] (inactive); that for `Cc1cc2oc3c(c(=O)c2cc1C)C(c1ccc(C(C)C)cc1)N(CCCN1CCOCC1)C3=O` (stereo not given) was 10.9% (inactive). For the molecule `O=C(CCc1ccccc1)N=C1SC2CS(=O)(=O)CC2N1c1ccc(F)cc1` (stereo not given), the inhibition was 0.07% (inactive). Regarding `Cc1occc1C(=O)NNC(=O)CN1C(=O)NC2(CCCCC2)C1=O`, the inhibition was 1% [at 50 µM, active compounds read high] (inactive). Turning to `C=CCn1c(C)nnc1SCC(=O)c1[nH]c(C)c(C(C)=O)c1C`, the inhibition is -0.26% (inactive). In the case of `CN(C)C1=NC[C@H](Cc2ccccc2)N1CC1CCCC1`, the inhibition was 6.41% (inactive).

As for `CC(C)N(Cc1ccccc1)C(=O)CN1C(=O)NC2(CCCC2)C1=O`, the inhibition is 1.04% [at 50 µM, active compounds read high] (inactive).

In the case of `CCSc1ccccc1C(=O)Nc1ccc([N+](=O)[O-])cc1OC`, the inhibition is -0.1% (inactive). Consider `COc1ccc(C(=O)Nc2nc3ccc(OC)cc3s2)cc1`, for which the inhibition is 0.38% (inactive). Regarding `Cn1c(N)c(C(=O)Nc2cccc(Cl)c2)c(=O)n(C)c1=O`, the inhibition is 0.32% (inactive). Still for that read-out and setting: for `O=C(CSc1nc2c(cnn2-c2ccccc2)c(=O)[nH]1)NC1CCS(=O)(=O)C1` (stereo not given) the value was -0.1% (inactive); for `CCOc1ccc(C(=O)NN2C(=O)C3C4C=CC(O4)C3C2=O)cc1` (stereo not given), 0.49% (inactive). Same read-out and setting: for `O=C(COc1ccc2c(-c3ccccc3)cc(=O)oc2c1)NCCCn1ccnc1` the value was -2.78% (inactive).

Turning to `CC(C)C(NC(=O)c1ccccc1F)C(=O)OCC(=O)c1ccc(F)cc1` (stereo not given), the inhibition is -0.86% (inactive).

Take `COc1ccc(CC(=O)Nc2ccc(N3CCOCC3)cc2)cc1OC`: the inhibition is -0.16% (inactive).

Turning to `COc1cccc(C(=O)Nc2ncc3c(n2)CC(C)CC3=O)c1` (stereo not given), the inhibition was 0.02% (inactive).

Take `CCN(CC)c1ccc(C(=C2C=CC(=[N+](CC)CC)C=C2)c2ccc(S(=O)(=O)O)cc2S(=O)(=O)[O-])cc1`: the inhibition was -0.79% [at 50 µM, active compounds read high] (inactive). On the same count and under the same terms, for `COc1ccc2cc(C(=O)NCCCN3CCCC3=O)[nH]c2c1` the value was 0.11% (inactive).

For `Cc1ccccc1NC(=O)NCCCN1CCN(C)CC1`, the inhibition is -0.845% [at 50 µM, active compounds read high] (inactive). On to `COc1ccc(C(=O)NNC(=O)CCc2nc3ccccc3c(=O)[nH]2)cc1`, for which the inhibition is -0.85% (inactive). Regarding `N=c1n(CCN2CCCCC2)c2ccccc2n1CC(O)c1cccc(Br)c1` (stereo not given), the “inhibition of phage lysis” value is 2.09% (inactive). Take `C[C@H](CO)N1C[C@H](C)[C@@H](CN(C)Cc2ccc(C(=O)O)cc2)Oc2c(NS(=O)(=O)c3ccccc3)cccc2C1=O`: the inhibition is 0.71% (inactive). As for `Brc1c(OCCOCCn2cncn2)ccc2ccccc12`, the inhibition is -1.02% (inactive). With `Cc1ccc(C(=O)ONc2ccc(N=NC(=O)c3ccccc3O)cc2)cc1`, the inhibition is -1.4% (inactive). Same read-out and setting: for `COc1ccc(-c2c(C)oc3c(CN4CCOCC4)c(O)ccc3c2=O)cc1` the value was 0.06% (inactive); for `CCOC(=O)c1ccc2[nH]c3c(c2c1)CCCC3`, 0.13% (inactive); for `CCCOc1ccc(C2c3c(oc4ccccc4c3=O)C(=O)N2CCCN2CCOCC2)cc1` (stereo not given), 3.1% (inactive).

Regarding `O=C(CSc1nc2ccc(Cl)cc2[nH]1)NCCc1ccc(Cl)cc1`, the inhibition was 0.86% (inactive). As to `Cc1ccc2nc(C3CCCN3Cc3nc(CCC(C)C)no3)[nH]c2c1` (stereo not given), the inhibition was 0.57% (inactive).

As for `COc1ccc(C2=CSC3=C(C(=O)c4cccc(S(=O)(=O)N(C)C)c4)CCN23)cc1`, the inhibition is 0.33% (inactive).

As to `CN(C)S(=O)(=O)c1ccc(C(=O)N(c2ccccn2)c2ccccn2)cc1`, the inhibition was 0.22% (inactive). For the molecule `O=Nc1ccc(NOC(=O)c2ccccc2)cc1`, the inhibition was 0.94% [at 50 µM, active compounds read high] (inactive). Take `N=c1n(CCN2CCCCC2)c2ccccc2n1CC(O)c1ccc(Cl)c(Cl)c1` (stereo not given): the inhibition is -4.43% (inactive). Turning to `NC(N)=N/N=C/c1ccc(OCc2ccccc2)c(OCc2ccccc2)c1`, the inhibition was 1.28% (inactive).

Regarding `CCC1(CC)C(=O)NC(=O)NC1=NCCc1c[nH]c2ccccc12`, the inhibition was 8.91% (inactive).

Regarding `O=C(CSc1nnc(CNC(=O)c2ccco2)o1)Nc1nc2ccccc2s1`, the inhibition was 0.07% (inactive).

Take `Cc1cc(C)c2sc(NNC(=O)C3COc4ccccc4O3)nc2c1` (stereo not given): the inhibition is 3.07% (inactive). With `O=C(CCCc1nc2ccccc2s1)Nc1ccc(N2CCOCC2)cc1`, the inhibition was 0.19% (inactive).

With `CCCCCCn1c(N2CCN(c3cccc(Cl)c3)CC2)nc2c1c(=O)[nH]c(=O)n2C`, the inhibition was -0.58% (inactive). With `Cc1ccc(C)c(S(=O)(=O)N2CCCCC2CCNC(=O)C(=O)NCc2ccccc2)c1` (stereo not given), the inhibition is 0.87% [at 50 µM, active compounds read high] (inactive).

Regarding `COc1ccc(C(=O)OCC(=O)NCC2CCCCC2)cc1F`, the inhibition is -0.21% [at 50 µM, active compounds read high] (inactive). With `COC(=O)c1cc(OC)c(OC)cc1NC(=O)CN1CCOCC1`, the inhibition was 1.47% (inactive). On to `COc1ccc(C(=O)Nc2ccc3c(c2)nc(CCNC(C)=O)n3C)cc1`, for which the inhibition was 5.13% (inactive). `CC1Cc2ccccc2N1C(=O)COC(=O)CSc1ccc(F)cc1` (stereo not given): the inhibition is 0.27% [at 50 µM, active compounds read high] (inactive). With `Cc1ccccc1CN1CCN(CCCc2ccccc2)C(CCO)C1` (stereo not given), the inhibition is 0.26% (inactive).

In the case of `N=C1/C(=C\c2ccc(SCc3ccco3)o2)C(=O)N=C2SC=NN12`, the “inhibition of phage lysis” value is 7.18% (inactive). In the case of `COc1ccc(NC(=O)CN(C)C(=O)c2ccccc2OCC(=O)Nc2cccc(C(F)(F)F)c2)cc1`, the inhibition is 1.88% [at 50 µM, active compounds read high] (inactive). The same measure, in the same setting: for `Cc1ccc2nc(SCC(=O)Nc3ccccc3N3CCOCC3)c(C#N)cc2c1` the value was -1.09% (inactive); for `Cc1ccc(C(C)(C)C)cc1S(=O)(=O)Nc1cccc(C(=O)N2CCN(c3ccccn3)CC2)c1`, -1.06% [at 50 µM, active compounds read high] (inactive); for `O=C(C1CCCO1)N1CCN(S(=O)(=O)c2ccc(F)cc2)CC1` (stereo not given), -0.11% [at 50 µM, active compounds read high] (inactive). On the same count and under the same terms, for `Cc1c(NC(=S)NC(=O)c2cccc([N+](=O)[O-])c2)c(=O)n(-c2ccccc2)n1C` the value was -0.17% (inactive); for `COc1cccc(-c2c(C(=O)N/N=C(\C)c3cccs3)nnn2-c2nonc2N)c1`, 0.38% (inactive). As to `O=C1CCCN1C(=O)CSc1ccc2ccccc2n1`, the inhibition was 0.65% [at 50 µM, active compounds read high] (inactive).

Consider `CCOC(=O)C(Cc1ccc(O)cc1)NC(=O)CNC(=O)C(CC(C)C)NC(=O)OC(C)(C)C` (stereo not given), for which the inhibition was 4.94% (inactive).

Take `CN(C(=O)Cn1c(=O)oc2cc(S(=O)(=O)N3CCCC3)ccc21)C1CCCCC1`: the inhibition was 0.1% (inactive). Same read-out and setting: the value for `CC(=O)NC1=NN(C(C)=O)C(C)(c2cccnc2)S1` (stereo not given) was 0.35% (inactive); that for `Cc1ccc(NC(=O)CN(C)C(=O)Cn2nnc(-c3ccccc3C)n2)cc1` was -2.28% (inactive); that for `CCOC(=O)C1CCCN(c2c(NCCCN(C)Cc3ccccc3)c(=O)c2=O)C1` (stereo not given) was 2.34% (inactive). Still for that read-out and setting: for `O=C(COC(=O)c1ccccc1[N+](=O)[O-])Nc1cccnc1Cl` the value was 0.32% [at 50 µM, active compounds read high] (inactive); for `CCC(=O)N1c2ccc(S(=O)(=O)N3CCCCC3)cc2CC1C` (stereo not given), 0.16% (inactive); for `CC1=C(C(=O)OCC(C)C)C23C(=O)c4ccccc4C2(O1)OC(N)=C3C#N` (stereo not given), 0.06% (inactive).

Regarding `COc1cc(/C=N/N=C(N)N)ccc1OCc1ccc(Cl)cc1`, the inhibition is 1.12% (inactive). `COc1ccc2c(=O)c(-c3ccc(C)cc3)c(-c3ccccc3)oc2c1`: the inhibition is 0.1% (inactive). The same measure, in the same setting: the value for `CC(C)Oc1ccc(C2c3c(oc4ccccc4c3=O)C(=O)N2CCCN2CCOCC2)cc1` (stereo not given) was 7.09% (inactive); that for `O=C(c1cc2ccccc2o1)N1CCN(c2ccccn2)CC1` was 0.07% (inactive); that for `N=C(N)c1ccccc1` was 3.36% (inactive) and 4.08% (inactive). Take `C/C(=N\NC(=S)NCCc1ccccc1)c1ccc(C#N)cc1`: the inhibition was 0.17% (inactive).

Take `COc1cc(OC)c(OC)cc1CN(C)CC1CCCN(CCc2ccccc2F)C1` (stereo not given): the inhibition is 0.88% (inactive). Regarding `COc1ccc2nc(NC(C)=O)sc2c1`, the inhibition is 0.03% (inactive).

Consider `Cc1ccccc1OCC(=O)Nc1ccc(C(=O)Nc2ccccc2C(=O)O)cc1`, for which the inhibition was 0.645% [at 50 µM, active compounds read high] (inactive). With `N=C(N)c1ccc(O)cc1`, the inhibition was -1.49% (inactive).

Regarding `COc1cc2cc(C(=O)NCCc3ccccc3)[nH]c2cc1OC`, the inhibition is -0.295% [at 50 µM, active compounds read high] (inactive). For `c1ccc2c(-c3cncc4ccccc34)cncc2c1`, the inhibition was 0.59% (inactive). Turning to `NC(N)=N/N=C/c1ccc(OCc2ccc(Cl)cc2)cc1`, the inhibition is -12.3% (inactive). Take `CC(OC(=O)CCCN1C(=O)c2ccccc2C1=O)C(=O)Nc1ncc(Cl)cc1Cl` (stereo not given): the inhibition was 0.75% (inactive). On the same count and under the same terms, the value for `Cc1ccc(C(=O)N2CCN(S(C)(=O)=O)C2)cc1` was 3.27% (inactive); that for `COc1ccc(NC(=O)C(C)N2c3cccc4cccc(c34)S2(=O)=O)cc1` (stereo not given) was 4.61% (inactive); that for `Cc1cc2oc3c(c(=O)c2cc1C)C(c1ccc(F)cc1)N(CCCN1CCOCC1)C3=O` (stereo not given) was 10.1% (inactive). As to `Cc1ccccc1NC(=O)CCN1CCN(C)CC1`, the inhibition was -0.19% (inactive). Take `CCN(CC)c1ccc2c(O)cc(=O)oc2c1`: the inhibition was 0.26% (inactive). In the case of `COc1cc(CCC(=O)NCC2CCCO2)cc(OC)c1OC` (stereo not given), the inhibition is 0.13% (inactive). With `COc1cc(/C=N/O)ccc1OCc1ccccc1Cl`, the inhibition is 2.6% (inactive). With `CCC(CC)NC(=O)c1cc(OC)c(OC)cc1[N+](=O)[O-]`, the inhibition was 0.4% (inactive). Take `CCS(=O)(=O)C1=NN2C(=N)/C(=C\c3ccc(SCc4ccco4)o3)C(=O)N=C2S1`: the inhibition was -0.03% (inactive). With `CCOCCCNC(=O)CCc1ccc(S(=O)(=O)Nc2ccc(C)cc2)cc1`, the inhibition was -0.65% (inactive). With `CC(=O)c1ccc(C(C)(C)c2ccc(C(C)=O)s2)s1`, the inhibition is 1.04% (inactive).

Source of the values: PubChem BioAssay AID488966 (Southern Research Specialized Biocontainment Screening …, 2010).
